Bioassay records from PubChem BioAssay.
Compounds with a hit are over-represented: about 13% of the library has one in this group of screens.
miR-21 act = qHTS Assay for Modulators of miRNAs and/orActivators of miR-21 | HeLa miR-21 FLuc reporter, luciferase, 48 h | Potency, µM (highest dose often 38.3 µM), usual class: activators | 340,000 tested, under 10 active | AID 2288, 2010;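 also: miR-21 action dims this reporter so a rising signal means less miR-21 action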
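HeLa cells endogenously expressing miR-21, stably carrying CMV-driven firefly luciferase with a downstream miR-21 binding site, 2000 cells/well. Titrations up to approximately 40 uM, 48 hours; luciferase luminescence read.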
ALDH1A1 block = qHTS Assay for Inhibitors of Aldehyde Dehydrogenase 1 (ALDH1A1) | Aldehyde dehydrogenase 1A1 (Homo sapiens), P00352 | Purified ALDH1A1, NADH fluorescence, propionaldehyde substrate | Potency, µM (top dose mostly 75.3 µM), usual class: inhibitors | 7.3% of 220,000 active | AID 1030, 2008; active = well fitted inhibition curve with a large enough effect, not every such curve was filed as active; inconclusive = small, poorly fitted or top-dose-only effect, or another doubt; inactive = no such curve, though single readings can be large or run the other way
Sfp inh = qHTS Assay for Inhibitors of Bacillus subtilis Sfp phosphopantetheinyl transferase (PPTase); 4'-phosphopantetheinyl transferase ffp (Bacillus subtilis), Q9F4F7; Biochemical Sfp PPTase activity, qHTS; Potency, µM, usual class: inhibitors; 3.5% of 310,000 active;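 also: the enzyme is Sfp with the accession as filed and its product quenches rhodamine fluorescence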
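After 15 min at room temperature with compound, 15 nM Sfp received 5 uM rhodamine-CoA plus 12.5 uM BHQ-2-ybbR (50 mM Hepes pH 7.6, 10 mM MgCl2). Rate came from the fluorescence difference over 30 min, ex 525/em 598 nm.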
Lamin A splicing = qHTS Assay for Modulators of Lamin A Splicing; 0.01% of 200,000 active; HeLa LMNA splicing GFP/RFP minigene ratio, 48 h; Potency, µM (top dose mostly 46.1 µM), usual class: inhibitors; active = well fitted inhibition curve with a large enough effect in the signal ratio, with a control signal flat, not every such curve was filed as active; inconclusive = small, poorly fitted or top-dose-only effect, or effect the other way, or a change in a side signal; the % refers to the signal ratio
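S3 HeLa stable clones carrying a lamin A-EGFP splicing minigene plus DsRed2 were seeded at 600 cells/well in Opti-MEM with 2% FBS, pin-dosed and incubated 48 h at 37°C. Acumen cytometry (488 nm) gave the GFP/RFP total-intensity ratio.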
G9a inh = qHTS Assay for Inhibitors of Histone Lysine Methyltransferase G9a; 8.8% of 350,000 active; Potency, µM (top dose mostly 102 µM), usual class: inhibitors; G9a H3K9 monomethylation, AlphaScreen, 2 h; also: nearly all actives have a fitted effect of over 75% in size
Target sequence (Q96KQ7 913-1193 limits assumed): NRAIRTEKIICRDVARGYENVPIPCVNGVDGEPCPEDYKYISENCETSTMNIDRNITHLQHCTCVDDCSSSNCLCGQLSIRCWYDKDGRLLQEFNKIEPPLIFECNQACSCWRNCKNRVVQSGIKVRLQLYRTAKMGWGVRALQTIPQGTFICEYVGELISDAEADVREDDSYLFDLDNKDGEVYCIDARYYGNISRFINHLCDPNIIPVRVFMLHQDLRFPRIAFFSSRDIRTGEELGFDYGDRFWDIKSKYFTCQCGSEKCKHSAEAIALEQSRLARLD
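Using a bead-based AlphaScreen, monomethylated H3K9 product from 2 h room-temperature reactions (G9a 20 nM, peptide 500 nM, SAM 20 uM) was detected with 0.5 ug/mL rabbit anti-H3K9me1 antibody.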
KDM4E inh = qHTS Assay for Inhibitors of Human Jumonji Domain Containing 2E (JMJD2E); JMJD2E catalytic domain, FDH-coupled NADH fluorescence (FDH is formaldehyde dehydrogenase); Lysine-specific demethylase 4E (Homo sapiens), B2RXH2; Potency, µM (series often up to 57.1 µM), hits mostly inhibitors; AID 2147, 2009; 1.6% of 230,000 active; active = well fitted inhibition curve with a large enough effect, not every such curve was filed as active; inconclusive = small, poorly fitted or top-dose-only effect, or another doubt; inactive = no such curve, though single readings can be large or run the other way; also: nearly all actives have a fitted effect of over 50% in size
Target sequence (B2RXH2 1-337 limits assumed): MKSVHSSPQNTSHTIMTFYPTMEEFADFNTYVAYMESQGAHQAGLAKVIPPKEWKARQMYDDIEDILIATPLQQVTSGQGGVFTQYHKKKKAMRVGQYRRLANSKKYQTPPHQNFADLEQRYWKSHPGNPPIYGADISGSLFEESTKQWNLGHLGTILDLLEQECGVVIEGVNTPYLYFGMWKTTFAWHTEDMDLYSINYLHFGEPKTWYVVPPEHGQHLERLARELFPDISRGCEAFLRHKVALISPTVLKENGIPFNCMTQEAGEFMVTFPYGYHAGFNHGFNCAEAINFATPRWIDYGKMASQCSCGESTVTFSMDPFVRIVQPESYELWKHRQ
Hits are given with their value; i = inactive; ? = inconclusive; nt = no result shown; ! = a repeat was not active; [ ] = another dose, or the depositor's remark. Unless noted, calls follow the shape of the dose curve; as a rule, active = well fitted curve in the direction sought with a large enough effect; inconclusive = small, poorly fitted or top-dose-only effect, or another doubt; inactive = no such curve, though single readings can be large; an effect the other way counts as inactive or inconclusive.

SMILES	miR-21 act	ALDH1A1 block	Sfp inh	Lamin A splicing	G9a inh	KDM4E inh
O=C1/C(=C/c2cccc(O)c2)SC(=S)N1CC1CCCO1 (stereo not given)	i	nt	i	nt	i[12.7 µM]	i
O=C(CSc1ccccc1C(=O)O)NC1CCCCCC1	i	nt	i	nt	i	i
NNc1nccc(Nc2ccccc2C(=O)O)n1	i	?	50µM	i	?	i
O=S1(=O)N=C2CCCCCN2C(c2ccc(F)cc2)N1 (stereo not given)	i	i	i	i	i	i
Cn1ccc(=S)c2ccccc21	i	7.1µM	35µM	i[9.22 µM]	32µM	?
CC(C)c1ccc(/C=N/n2c(-c3ccccc3)n[nH]c2=S)cc1	i	nt	i	nt	i[0.501 µM]	nt
CN1CCN(CC#CCC(O)(c2ccccc2)C2CCCC2)CC1 (stereo not given)	i	i	i	i	8.9µM	i
CCCn1cnc2c(sc3nc4c(cc32)CSC(C)(C)C4)c1=O	i	0.562µM	i	i	i	i
COc1ccccc1/C=C/C=c1\sc2nc(=O)c(Cc3ccccc3)nn2c1=O	i	nt	56.2µM	nt	nt	?
CCC(C)n1c(-c2cccc(S(=O)(=O)N3CCOCC3)c2)n[nH]c1=S (stereo not given)	nt	nt	nt	nt	3.2µM	nt
CCn1c(C(=O)N2CCC(C(=O)N3CCN(c4ccc(OC)cc4)CC3)CC2)cc2sccc21	i	nt	nt	nt	?	nt
CCC(C)(C)n1nnnc1C(c1cccc(C#N)c1)N1CCN(c2cccc(C)c2C)CC1 (stereo not given)	i	i	i	?	i	i
COc1cccc(N2CC(C(=O)Nc3nnc(SCC(=O)c4ccccc4)s3)CC2=O)c1 (stereo not given)	i	i	79.4µM	?	i	i
O=c1c2cc(N3CCOCC3)ccc2[nH]c(=S)n1Cc1ccco1	i	?	7.9µM	i	7.1µM	?
O=C1OCC2=C1C(c1ccc(F)cc1)Sc1ccccc1N2 (stereo not given)	i	i	i	i	i	i
COc1ccc(C(c2nnnn2C(C)(C)C)N2CCN(c3nc4ccccc4s3)CC2)cc1 (stereo not given)	i	i	i	?	i	i
CCOC(=O)CC(=O)CSc1ccc2nnc(-c3cccc(F)c3)n2n1	i	?	i	?	i	?
CCC1CN(C(=O)N2CCC(C(=O)NCCN(CC)CC)CC2)c2ccccc2O1 (stereo not given)	i	nt	nt	i	i	nt
CC(=O)C(Cc1ccccc1)NC(=O)COC(=O)CCN1C(=O)C2CC=CCC2C1=O (stereo not given)	nt	nt	nt	nt	i	nt
COc1cc(C(=O)NCc2nc3cccnc3n2Cc2ccc(C)cc2)cc(OC)c1OC	i	nt	nt	?	i	nt
CCN(CC)CCNC(=O)c1ccc(Cc2nc3ccccc3[nH]2)cc1	nt	i	nt	nt	nt	nt
Cc1ccc(-c2nc(CN3CCCCC3)cc(CN3CCCCC3)c2O)cc1	i	?	40µM	i	nt	?
C=CCOC(=O)Nc1c(C(=O)OC)[nH]c2ccccc12	i	i	i	i	50µM	?
O=C(CSc1nc2c([nH]c3ccccc32)c(=O)n1-c1ccccc1)Nc1cccc(C(F)(F)F)c1	i	nt	nt	i	i	nt
CCn1c(=O)c2c(n3c(=S)[nH]nc13)-c1ccccc1CC21CCCCC1	i	22µM	18µM	nt	1.6µM	i
SMILES	miR-21 act	ALDH1A1 block	Sfp inh	Lamin A splicing	G9a inh	KDM4E inh
CN(C(=O)COc1ccccc1)c1nnc(C23CC4CC(CC(C4)C2)C3)s1	i	i	i	?	14µM	i
CCC(=O)N1CCc2cc(Br)cc(S(=O)(=O)CCC(=O)NCCc3cccc(C)c3)c21	i	nt	nt	?	i	nt
Cc1ccc(C)c(S(=O)(=O)N=Nc2c(O)[nH]c3ccccc23)c1	i	10µM	i	nt	8.9µM	i
O=C(NCCN1C(=O)S/C(=C\c2cccnc2)C1=O)c1cc(S(=O)(=O)N2CCOCC2)ccc1F	i	nt	i	nt	40µM	i
O=C(c1ccc(Cn2c(=S)[nH]c3ccc(N4CCOCC4)cc3c2=O)cc1)N1CCC(N2CCCCC2)CC1	i	?	i	nt	40µM	?
CCOC(=O)COn1c(=O)c(-c2ccco2)[n+]([O-])c2ccccc21	i	i	25µM	i	10µM	i
CC1(C)CC(=O)C(C=NCCN2CCN(C(=O)NC34CC5CC(CC(C5)C3)C4)CC2)=C(O)C1	i	16µM	i	i	50µM	i
CCN(CC)CCCN1C(=O)C2C(C(=O)Nc3ccc(C(C)C)cc3)C3C=CC2(O3)C1C(=O)NC1CCCCC1 (stereo not given)	i	nt	i	nt	i	nt
N#Cc1c(NC(=O)c2cccnc2)sc2c1CCC2	i	i	i	?	?	i
CCN(CC)S(=O)(=O)c1cccc(-c2nnc(SCC(N)=O)n2N)c1	i	nt	i	nt	i	i
CCOc1ccc(C2C(C(=O)c3ccco3)=C(O)C(=O)N2CCN2CCOCC2)cc1 (stereo not given)	i	nt	i	nt	?	nt
COc1ccc(OC)c(-n2c(-c3ccc(C)cc3)n[nH]c2=S)c1	i	18µM	i	i	?	i
CCn1cc(C(=O)N[C@H](C(=O)NCCCO)C(C)C)c(=O)c2cc3c(cc21)OCO3	i	nt	i	nt	i[12.7 µM]	nt
O=c1c(-c2ccco2)[n+]([O-])c2ccccc2n1OCc1ccccc1	i	22µM	?	i	6.3µM	?
CC(C)(C)n1nc2c(c1NC(=O)Cc1ccc([N+](=O)[O-])cc1)CS(=O)(=O)C2	i	nt	i	nt	i	nt
O=c1nc(N/N=C/c2c[nH]c3ccccc23)cn[nH]1	i	nt	50µM	nt	nt	i
COc1cc(NC(=O)CSCC(=O)N(C)C2CCCCC2)cc(OC)c1	nt	nt	nt	nt	i[12.7 µM]	nt
Cc1ccc(/C=C/C(=O)OCC(=O)NC(C)C)o1	i	i	i	i	45µM	i
CCn1c(=N)c(C(=O)NCc2cccnc2)cc2c(=O)n3cc(C)ccc3nc21	i	nt	nt	nt	i	nt
O=C(O)c1ccc(-c2nc(-c3ccccc3)c(-c3ccccc3)[nH]2)cc1	i	?	i	i	i	?
COc1ccc(NC(=S)N2c3ccccc3CC2C)cc1OC (stereo not given)	i	?	i	nt	50µM	i
O=C(NC(=S)N(Cc1ccccc1)Cc1ccccc1)C1CCCCC1	i	?	i	i	i	?
CC1=NN(C(N)=S)C(=O)C1N=Nc1ccc(Cl)cc1 (stereo not given)	i	nt	i	nt	70.8µM	nt
COc1cccc2cc(C(=O)NCCN3CCOCC3)oc12	i	nt	i	nt	44.7µM	nt
Cc1nc(-n2nc(C)c(Cc3ccc(Cl)cc3)c2C)sc1C(=O)N1CCCCC1C (stereo not given)	i	nt	nt	i	i	nt
COc1ccccc1CNC(=O)C1CCN(C(=O)c2sccc2-n2cccc2)CC1	i	nt	i	nt	i	nt
Cc1ccc2oc(=O)c3cc(C(=O)NCCCN4CCCCCC4)sc3c2c1	i	nt	?	nt	?	nt
